Shown are actives, neighbours in structure and some others; about 0.88% of the full set was active somewhere.
TRHR agonist = TRH receptor (human) agonism. P34981. TRHR cells, calcium flux fluo-8, FDSS agonist mode. activation, % at 2 µM. hit rate 0.18% among 360,000. AID 493084; in the data active = activation above about 30%; note: 0% is about no effect
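Agonist-mode FDSS calcium read (Ex 480/Em 530, 1 s cycles) in 1536-well TRHR cells with fluo-8 dye, after 10-cycle baseline and 23 nL compound addition; TRH at EC20 (10 nM final) added afterwards for the enhancer phase.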
TRHR enhancer = allosteric enhancers of human TRH receptor; TRHR cells, fluo-8 calcium fluorescence, EC20 TRH enhancement; AID 493056; hit rate 0.66% among 360,000; enhancement, % at 2 µM; in the data active = enhancement above about 30%; note: 0% is about no effect
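Enhancer read-out: after compound pinning and an initial kinetic agonist-mode read, an EC20 of TRH (10 nM final) was injected and fluo-8 calcium signal (Ex 480/Em 530) followed at 1 s/cycle for 100 cycles in TRHR-expressing cells.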
CBFb RUNX1 block = CBF-beta/RUNX1 interaction disruption. Q01196+Q13951. AlphaScreen CBFb-His/RUNX1-biotin binding, biochemical. Potency, µM (top dose mostly 59.8 µM), for inactives: at the top dose activity, negative = inhibition, most hits filed as inhibitors. 230,000 tested, under 10 active. AID 1477; note: % of control where 0% means no effect
Target sequence (Q01196 whole entry, looked up): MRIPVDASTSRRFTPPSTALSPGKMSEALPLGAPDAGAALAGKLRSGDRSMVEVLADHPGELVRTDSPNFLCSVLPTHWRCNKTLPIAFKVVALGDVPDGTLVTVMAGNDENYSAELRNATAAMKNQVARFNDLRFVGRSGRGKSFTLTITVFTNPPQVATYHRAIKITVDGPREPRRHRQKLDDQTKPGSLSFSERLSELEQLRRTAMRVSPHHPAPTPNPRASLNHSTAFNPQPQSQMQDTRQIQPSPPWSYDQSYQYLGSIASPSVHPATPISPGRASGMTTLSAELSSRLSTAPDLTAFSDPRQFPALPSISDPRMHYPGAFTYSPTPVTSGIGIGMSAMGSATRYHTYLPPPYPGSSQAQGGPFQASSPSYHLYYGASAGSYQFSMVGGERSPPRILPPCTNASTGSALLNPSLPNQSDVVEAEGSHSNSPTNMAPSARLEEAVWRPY
Target sequence (Q13951 whole entry, looked up): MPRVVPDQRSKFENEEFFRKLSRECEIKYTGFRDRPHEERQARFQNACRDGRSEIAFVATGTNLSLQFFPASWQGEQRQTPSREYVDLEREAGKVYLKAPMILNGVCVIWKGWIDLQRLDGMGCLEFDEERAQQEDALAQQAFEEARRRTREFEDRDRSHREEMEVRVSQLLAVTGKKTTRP
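Read-out: AlphaScreen. Format: His-CBF-beta with biotinylated RUNX1 (30 nM each) preincubated 20 min, compound 15 min, Ni-chelate plus streptavidin beads 90 min; room temperature throughout.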
Epigenetic reg = derepresses silenced GFP reporter in murine cells; murine LDR cells, GFP reporter derepression, 30 h; Potency, µM (doses to about 53.9 µM), without a hit: top-dose GFP activation, usual class: activators; hit rate 0.2% among 280,000; note: potency is the fitted concentration of half-maximal effect; % of control where 0% means no effect; nearly all actives have a fitted effect of over 60% in size
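In this reporter-derepression format, murine cells bearing a silenced integrated CMV-GFP locus incubate with test compound (30 h, 37 C), then are washed and imaged; fluorescent objects of 20–120 um count as induced cells.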
MBNL1 CUG block = inhibitors of human MBNL1 binding to CUG repeat RNA; Q9NR56; TR-FRET MBNL1-His/biotin-(CUG)12 binding, 665/545 ratio; Potency, µM (series often up to 57.5 µM), inactives show at the top dose activity change, negative = inhibition, most hits filed as inhibitors; hit rate 0.036% among 280,000; AID 2675; active = well fitted inhibition curve with a large enough effect in the signal ratio, with a control signal flat, not every such curve was filed as active; inconclusive = small, poorly fitted or top-dose-only effect, or effect the other way, or a change in a side signal; inactive = no such curve, though single readings can be large or run the other way; the % refers to the signal ratio; note: potency is the fitted concentration of half-maximal effect; % is set by controls: 0 for no effect and ±100 for the full control effect
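TR-FRET readout: Ex 340 nm, 665/545 nm emission ratio, normalized to buffer-only (basal) and MBNL1-(CUG)12 controls. Complex of MBNL1-His with Biotin-(CUG)12, compounds 92 nM–58 uM, incubated 60 min at room temperature.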
IL-2 act = activates IL-2 in a cell-based reporter assay. activation, % (series mostly up to about 46 µM). hit rate 0.065% among 360,000. AID 652025. IL-2 activation reporter assay, cell-based qHTS; stimulated with anti-CD3/CD4/CD28 beads; in transgenic mouse T cells; in the data active = activation above about 50%; inconclusive = mostly about 30% to 49%; note: 0% is about no effect
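Unstimulated transgenic mouse T cells; 60-min compound exposure; bead-based TCR/CD4/CD28 stimulation; 18 h culture, 37 degrees C; dual fluorescence (EGFP, DsRed) plate cytometry.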
MBNL1 TRFRET = confirmation of inhibitors of human MBNL1-poly(CUG) RNA binding. shares compounds with MBNL1 CUG block. TR-FRET MBNL1-His / biotin-(CUG)12 binding, 60 min. Potency, µM (top dose mostly 57.6 µM), inactives show at the highest dose activity change, negative = inhibition, hits mostly inhibitors. hit rate 50% among 140. AID 493199
MBNL1 AlphaScrn = confirmation of MBNL1-(CUG)12 RNA binding inhibitors, orthogonal format. AlphaScreen MBNL1-His / biotin-(CUG)12 binding. Potency, µM (highest dose often 57.7 µM), without a hit: at the highest dose activity, negative = inhibition, most hits filed as inhibitors. hit rate 30% among 140. AID 493205. shares compounds with MBNL1 CUG block
Menin-MLL HTRF = MBNL1-CUG RNA binding inhibitor counterscreen activity | His-Menin/biotin-MLL peptide TR-FRET counterscreen | shares compounds with MBNL1 CUG block | hit rate 20% among 120 | AID 651843 | Potency, µM (titrated, usually from 57.6 µM), for inactives: top-dose activity, negative = inhibition, usual class: inhibitors
* hit, by the source's call; ? = inconclusive; . = not tested or not shown; [ ] = remark or other dose. Unless noted, calls come from the whole dose curve; as a rule, active = well fitted curve in the direction sought with a large enough effect; inconclusive = small, poorly fitted or top-dose-only effect, or another doubt; inactive = no such curve, though single readings can be large; an effect the other way counts as inactive or inconclusive.

SMILES	TRHR agonist	TRHR enhancer	CBFb RUNX1 block	Epigenetic reg	MBNL1 CUG block	IL-2 act	MBNL1 TRFRET	MBNL1 AlphaScrn	Menin-MLL HTRF
Cc1ccc(-c2noc(-c3nnn(-c4ccc(Br)cc4F)c3C)n2)cc1	0	1	.	-4%	.	.	.	.	.
Cc1ccc(CSc2nc(-c3ccccc3C)nc3c2Cc2c(CO)cnc(C)c2O3)cc1	0	-4	.	13%	.	.	.	.	.
CCCCC[C@H](O)/C=C/[C@@H]1[C@@H](C/C=C\CCCC(=O)OC)[C@@H](O)C[C@H]1O	0	8	1%	1%	.	0	?	10µM*	2%
COC(=O)Nc1csc2c1NC(=O)CCCC2	1	2	-4%	2%	.	0	26µM*	10µM*	-13%
N#Cc1c(-c2ccccc2)cc(-c2ccccc2)nc1SCC(O)CS(=O)(=O)Cc1ccccc1 (stereo unspecified)	1	8	.	-1%	.	.	.	.	.
c1ccc(CNCc2nnc(-c3cc4ccccc4[nH]3)s2)cc1	1	4	.	.	.	.	.	.	.
Cc1ccc(C)c(CN2C(=O)c3ccccc3S(=O)(=O)c3ccc(C(=O)N4CCN(Cc5ccccc5)CC4)cc32)c1	1	-7	.	1%	.	.	.	.	.
Cc1ccc(C)c(N2CCN(C(=O)c3cc4c(=O)oc5ccccc5c4s3)CC2)c1	0	6	.	0%	.	.	.	.	.
Cn1nccc1NC(=O)Nc1ccc(Cl)cc1	1	1	3%	8%	40µM*	1	10µM*	0%	?
COC(=O)C/C=C/[C@@H](C)[C@@H](Cc1ccccc1Br)OC	.	.	10%	-1%	.	.	.	.	.
O=C1C(SCCO)=C(SCCO)C(=O)c2ccccc21	2	0	-2%	?	?	1	5µM*	10µM*	.
COc1ccccc1-c1ccc(/C=C2/C=C(C)OC2=O)o1	5	6	-19%	0%	33%	1	.	.	.
COc1ccc(C(=O)CSc2nc3ccccc3n2CC(=O)NC(C)(C)C)cc1	-1	0	-3%	1%	-3%	0	.	.	.
O=c1[nH]c(Nc2ccc(F)cc2)cc2ccccc12	2	4	-26%	1%	.	17	33µM*	13µM*	2%
C=CCC(Nc1ccc(OC)cc1)(C(=O)OCC)c1ccccc1 (stereo unspecified)	.	.	-9%	-1%	.	.	.	.	.
CNCc1ccccc1Sc1cc(O)ccc1O	0	3	?	14%	51%	-7	.	.	.
CCN1CCN(C(=O)Nc2cc(Cl)ccc2OC)CC1	0	0	2%	-4%	-7%	0	.	.	.
O=C1NC(=O)C2C1C(c1ccccc1)N1C3C(=O)NC(=O)C3C(c3ccccc3)N21 (stereo unspecified)	-1	-5	-10%	0%	32µM*	0	?	?	1%
CCC(=O)C1=C(c2ccc(Cl)cc2)N(C(=O)CC)n2c(C)nnc2S1	0	-7	.	1%	.	.	.	.	.
Cc1ccc(NC2c3ncccc3C(=O)N2Cc2cccs2)cc1 (stereo unspecified)	-1	1	-7%	-4%	40µM*	-3	52µM*	26µM*	-4%
Cc1oc2nc(SCCCC(=O)NCCO)nc(N)c2c1C	0	-9	-1%	-9%	20µM*	4	?	?	-3%
O=C(CSc1nnc(-c2ccc(Cl)cc2)o1)Nc1ccc(F)cc1	0	-3	.	-2%	.	.	.	.	.

Screening data from PubChem BioAssay.
